Source: PubChem
Wnt act: activates Wnt/beta-catenin signaling in a reporter cell assay. activator, plate reader. activation, % at 9.35 µM. 300,000 compounds, 1.2% hits; in the data active means activation above about 30%, passing the limit was not always enough;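 further: 0% = neutral control wells and 100% = positive control wells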
GSIS activator: GLuc luminescence reporter in INS-1E cells, primary screen for activators of glucose-dependent secretion of insulin | INS-1E GLuc reporter insulin secretion, 2-3 h | activation, % at 16.6 µM | 370,000 compounds, 0.61% hits;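 active means lowest replicate activation of at least 40%, so every replicate reaches that level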;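 further: 0% = median of neutral control wells and 100% = median of IBMX positive control wells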
NSD2 inh: NSD2 (human) methyltransferase inhibition. 310,000 compounds, 0.54% hits. AID 743445. inhibition, % at 12.5 µM. O96028. NSD2 peptide methylation, AlphaScreen, 120 min
Target sequence (O96028 whole entry, looked up): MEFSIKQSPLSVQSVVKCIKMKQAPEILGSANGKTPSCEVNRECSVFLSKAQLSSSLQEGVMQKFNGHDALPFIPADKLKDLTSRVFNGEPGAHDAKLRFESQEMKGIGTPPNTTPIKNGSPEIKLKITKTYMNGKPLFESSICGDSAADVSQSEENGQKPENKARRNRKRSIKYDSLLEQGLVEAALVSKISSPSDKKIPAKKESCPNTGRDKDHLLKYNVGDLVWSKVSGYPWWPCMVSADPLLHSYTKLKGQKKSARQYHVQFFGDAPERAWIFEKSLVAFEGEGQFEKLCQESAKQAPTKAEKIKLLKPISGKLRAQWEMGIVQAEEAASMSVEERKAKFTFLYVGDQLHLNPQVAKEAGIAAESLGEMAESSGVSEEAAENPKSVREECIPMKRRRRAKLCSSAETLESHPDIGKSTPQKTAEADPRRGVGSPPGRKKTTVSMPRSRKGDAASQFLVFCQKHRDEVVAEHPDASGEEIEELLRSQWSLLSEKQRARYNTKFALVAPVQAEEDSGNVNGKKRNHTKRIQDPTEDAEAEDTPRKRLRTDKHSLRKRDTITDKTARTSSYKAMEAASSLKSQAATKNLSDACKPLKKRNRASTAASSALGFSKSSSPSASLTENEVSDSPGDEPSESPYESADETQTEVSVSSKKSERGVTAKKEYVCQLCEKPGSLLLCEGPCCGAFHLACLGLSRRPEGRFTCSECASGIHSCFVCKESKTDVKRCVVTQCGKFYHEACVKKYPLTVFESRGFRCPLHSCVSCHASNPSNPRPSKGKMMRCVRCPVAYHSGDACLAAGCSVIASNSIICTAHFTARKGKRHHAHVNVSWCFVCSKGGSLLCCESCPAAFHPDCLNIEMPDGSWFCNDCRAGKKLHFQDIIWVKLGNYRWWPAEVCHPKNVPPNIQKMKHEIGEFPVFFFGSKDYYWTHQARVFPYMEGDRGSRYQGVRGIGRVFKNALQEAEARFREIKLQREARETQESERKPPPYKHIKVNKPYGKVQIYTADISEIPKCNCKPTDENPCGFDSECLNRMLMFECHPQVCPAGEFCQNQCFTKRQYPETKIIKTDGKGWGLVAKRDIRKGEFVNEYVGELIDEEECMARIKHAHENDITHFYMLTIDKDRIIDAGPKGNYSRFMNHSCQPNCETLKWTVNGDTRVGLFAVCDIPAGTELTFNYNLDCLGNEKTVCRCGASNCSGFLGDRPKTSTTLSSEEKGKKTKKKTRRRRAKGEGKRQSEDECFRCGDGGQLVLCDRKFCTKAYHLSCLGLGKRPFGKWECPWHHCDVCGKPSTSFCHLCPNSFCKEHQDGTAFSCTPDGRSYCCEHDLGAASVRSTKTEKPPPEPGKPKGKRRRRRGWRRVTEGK
DYRK1A inh: Dyrk1A (rat) kinase inhibition | 310,000 compounds, 0.43% hits | Q63470 | inhibition, % at 12.5 µM | ADP-Glo luminescence, NFATc1 peptide;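 further: plate controls were vehicle with enzyme for no effect and no enzyme for full effect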
MITF act: MITF TRPM1 promoter activation in melanoma cells; SK-MEL-5 TRPM1-promoter luciferase, 24 h; % of positive control, neutral wells = 0; activation, % at 12.5 µM; 300,000 compounds, 0.75% hits; AID 588334;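 active means mean activation of at least 80% with every replicate also reaching 80%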;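 further: 0% = neutral control wells and 100% = parthenolide positive control wells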
miR-122 sensor: miR-122 inhibition in Huh7 cells | activation (reporter increase), % at 12.5 µM | 340,000 compounds, 0.3% hits | Huh7 miR-122 Renilla luciferase sensor, 48 h; neutral wells = 0, positive control = 100 | AID 602342;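 active means mean replicate activation score at least 90 and every replicate individually at or above 90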;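 further: higher luciferase means less miR-122 activity so hits act as miR-122 inhibitors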
Starred values were filed as active, the others as inactive; [ ] = remark or other dose. Compounds with a hit are over-represented: about 2.4% of the library has one in this group of screens. Unless noted, no stated cut-off is given here; in the data, active means inhibition above about 50%; inactive means the rest.

How did CC(=O)c1ccccc1NC(=O)COC(=O)c1c(C)nn(-c2ccccc2)c1C do in these assays?
Wnt act: 42.3*; GSIS activator: -13.5; NSD2 inh: -4.4; DYRK1A inh: -0.4; MITF act: 29.4; miR-122 sensor: -3.9

How did CCOC(=O)C1CCCCN1C(=O)c1cc2ccc(OC)cc2c2cc(OC)c(OC)cc12 (centres undefined) do in these assays?
Wnt act: -3.1; DYRK1A inh: 7.4; MITF act: 3.5; miR-122 sensor: 109.5*

What do the screens show for `C(=C\c1ccc(C2[C@@H]3CN(Cc4ccccn4)C[C@H]2N3)cc1)/c1ccccc1` (some centres undefined)?
GSIS activator: -27.9

Results for Cc1ccc(-c2cn3c(=O)cc(C)[nH]c3n2)cc1 ?
Wnt act: 44.8*; NSD2 inh: -2.0; DYRK1A inh: 3.1; MITF act: 61.0; miR-122 sensor: 1.4

What do the screens show for `O=C(c1cccc(F)c1)N1CC(=O)N2[C@@H](CO)[C@@H](c3ccc(C4=CCCC4)cc3)[C@@H]2C1`?
GSIS activator: 1.1

Results for CC(=O)c1ccc(NC(=O)COC(=O)C2CC3C=CC2C3)cc1 (centres undefined) ?
Wnt act: 43.0*; GSIS activator: -10.8; NSD2 inh: -0.7; DYRK1A inh: -5.4; MITF act: 56.1

What do the screens show for `CN1C(=O)c2cc(NC(=O)c3ccc(F)c(F)c3)ccc2OC[C@H]2O[C@H](CC(=O)O)CC[C@@H]21`?
GSIS activator: 2.4; miR-122 sensor: 4.2[16.7 µM]

How did COc1cccc2c(SCC(=O)N/N=C/c3ccccc3)cc(C)nc12 do in these assays?
GSIS activator: 11.7; NSD2 inh: 0.8; DYRK1A inh: -0.5; MITF act: -15.5; miR-122 sensor: -5.0

What do the screens show for `COc1ccc2c(c1)CC/C(=C\C=C\c1ccccc1)C2=O`?
Wnt act: 31.1*; NSD2 inh: 0.1; DYRK1A inh: 9.7; miR-122 sensor: -2.4

Results for C/C(=N\NC(=O)c1ccccc1N)c1ccc(NC(=O)Cc2ccccc2)cc1 ?
Wnt act: 7.9; GSIS activator: 5.3; NSD2 inh: 0.4; DYRK1A inh: 3.6; MITF act: 29.6; miR-122 sensor: 0.6

Results for C[C@@H]1CN([C@@H](C)CO)C(=O)Cc2cc(NS(=O)(=O)c3ccccc3)ccc2O[C@H]1CN(C)Cc1ccc(C(=O)O)cc1 ?
GSIS activator: 20.1

How did CN1C(=O)c2ccc(N3CCCC3)cc2C1=O do in these assays?
GSIS activator: -8.3; NSD2 inh: 1.6; DYRK1A inh: -2.9; MITF act: 16.5; miR-122 sensor: -1.6

How did COc1ccc(-c2nnc(SCC(C)C)o2)cc1 do in these assays?
Wnt act: 42.4*; GSIS activator: -13.6; NSD2 inh: -2.6; DYRK1A inh: -6.0; MITF act: 57.4; miR-122 sensor: 6.1

What do the screens show for `CC1CCc2nc(NC(=O)c3ccco3)sc2C1` (centres undefined)?
NSD2 inh: 2.1; DYRK1A inh: 26.6; MITF act: -31.2; miR-122 sensor: 12.7

Results for Cc1cccc(NC(=S)NNC(=O)c2sccc2C)c1 ?
GSIS activator: -18.4; NSD2 inh: 1.0; DYRK1A inh: 11.3; MITF act: 20.6; miR-122 sensor: -1.2

How did O=C(COC(=O)c1ccccc1F)NC1CCCC1 do in these assays?
Wnt act: 2.5; GSIS activator: 22.2; NSD2 inh: -3.5; DYRK1A inh: -3.9; MITF act: -7.7; miR-122 sensor: -5.5

What do the screens show for `CNC[C@H]1Oc2c(cccc2N(C)C)C(=O)N(C)C[C@@H]1C`?
GSIS activator: 11.2

What do the screens show for `Cc1ccc(-n2nc3ccc(N)cc3n2)cc1Cl`?
Wnt act: 10.4; GSIS activator: -20.0; NSD2 inh: 2.4; DYRK1A inh: -0.3; MITF act: 19.3; miR-122 sensor: 10.2

What do the screens show for `COC(=O)[C@H](Cc1ccccc1)NC(=O)NCc1ccc(C)cc1`?
Wnt act: 51.2*; GSIS activator: -22.7; NSD2 inh: 0.6; miR-122 sensor: -6.4

Results for CN(C)C(=O)c1ccc(-c2cc3onc(-c4ccccc4)c3c(=O)n2C)cc1 ?
Wnt act: 40.7*; GSIS activator: -26.1; DYRK1A inh: 5.3; MITF act: 69.0; miR-122 sensor: -5.7

Results for C[C@@H]1CN(C)C(=O)c2cc(NS(C)(=O)=O)ccc2O[C@H]1CN(C)C ?
GSIS activator: 14.1

What do the screens show for `Cc1ccsc1C(=O)OCC(=O)N(C)C1CCCCC1`?
Wnt act: 48.4*; GSIS activator: 10.5; NSD2 inh: -1.8; MITF act: 15.9

What do the screens show for `CCN1CCN(c2ccc(S(=O)(=O)N3CCCCC3)cc2NC(=O)c2cc3ccccc3o2)CC1`?
Wnt act: -7.0; GSIS activator: 46.0*; NSD2 inh: 4.0; DYRK1A inh: 17.1; MITF act: -10.4

What do the screens show for `CN(C)C(=O)C[C@@H]1C=C[C@H](NC(=O)C2CCOCC2)[C@H](CO)O1`?
GSIS activator: -5.2

How did O=C(Nc1ccc2c(c1)OCCO2)c1cncc(Br)c1 do in these assays?
Wnt act: 40.9*; GSIS activator: 11.7; NSD2 inh: -3.2; DYRK1A inh: 3.6; miR-122 sensor: 3.1

What do the screens show for `CC(C)(C)c1ccc(C(=O)NCCc2ccccc2)cc1`?
Wnt act: 29.4; GSIS activator: -4.6; DYRK1A inh: 4.3; MITF act: inconclusive; miR-122 sensor: 6.7

What do the screens show for `Cc1ccccc1NC(=S)NCC1CCN(C(C)c2ccccc2)C1` (centres undefined)?
Wnt act: 46.2*; GSIS activator: -17.0; NSD2 inh: 2.0; DYRK1A inh: -2.2; MITF act: -7.2; miR-122 sensor: -0.1

Results for COc1ccc2c3c(n(C)c2c1)[C@@H](CO)N(C(C)=O)CC31CCN(C(=O)NC(C)C)CC1 ?
GSIS activator: 23.4

How did CN1C(=O)c2cc(NC(=O)NCc3ccccc3)ccc2OC[C@@H]2O[C@H](CC(=O)NCC3CCCCC3)CC[C@@H]21 do in these assays?
GSIS activator: -5.7; miR-122 sensor: 173.3*[16.7 µM]

What do the screens show for `CCC(=O)N1C[C@H](C)[C@@H](OC)CN(C)C(=O)c2ccc(NC(=O)c3cc(C)on3)cc2OC[C@@H]1C`?
GSIS activator: -3.4; miR-122 sensor: 3.3[16.7 µM]

What do the screens show for `COc1ccc(S(=O)(=O)NCCSC(C)(C)C)c(Cl)c1Cl`?
GSIS activator: -18.4; NSD2 inh: -6.2; DYRK1A inh: 3.8; MITF act: 5.5; miR-122 sensor: 253.4*
